Assay results published in the antibiotic and cytotoxicity screens of Wong et al. (2023).
In all, about 39,000 compounds went through this assay and about 3,300 (8.5%) were called active. What follows is part of a selection rich in actives, with near analogues and random picks from the rest.

Each compound was assayed on HepG2 (assay: cytotoxicity call (relative viability < 0.9)). Details: 10 µM.
In the case of `C[C@@H]1CCCCO[C@@H](CN(C)C(=O)Cc2ccccc2)[C@@H](C)CN([C@@H](C)CO)C(=O)c2cc(NC(=O)NC3CCCCC3)ccc2O1`, the cytotoxicity call is reported as “inactive”. For `C[C@@H]1CN([C@H](C)CO)C(=O)c2cc(NS(=O)(=O)c3ccc(F)cc3)ccc2O[C@@H]1CN(C)CC1CC1`, the cytotoxicity call was “inactive”. With `CC(C)NC(=O)Nc1ccc2c(c1)C(=O)N([C@H](C)CO)C[C@@H](C)[C@H](CN(C)CC1CCCCC1)OCCCC[C@H](C)O2` the cytotoxicity call was “inactive”. In the case of `C[C@@H]1CCCCO[C@H](CN(C)Cc2ccncc2)[C@H](C)CN([C@H](C)CO)C(=O)c2cc(NC(=O)Nc3ccc(C(F)(F)F)cc3)ccc2O1`, the cytotoxicity call is reported as “active”. In the case of `COC(=O)[C@H](Cc1ccc(-n2cc(-c3ccc(C(=O)NO)s3)nn2)cc1)N1CC2=C[C@H]([C@@H](O)Cc3ccccc3)n3c(=O)n(C)c(=O)n3[C@@H]2[C@@H](C2CC2)O1`, the cytotoxicity call is reported as “inactive”. With `CC(C)NC(=O)Nc1cccc2c1O[C@H](CN(C)C(=O)Nc1ccc3c(c1)OCO3)[C@H](C)CN([C@H](C)CO)C2=O` the cytotoxicity call was “inactive”. In the case of `COc1ccc(/C=C/CN2CCC(C(=O)N[C@@H](c3ccc(F)cc3)c3ccc4ccccc4n3)CC2)cc1`, the cytotoxicity call is reported as “active”. In the case of `Cc1noc(C)c1S(=O)(=O)Nc1ccc2c(c1)CC(=O)N([C@@H](C)CO)C[C@@H](C)[C@@H](CN(C)C(=O)Nc1ccc3c(c1)OCO3)O2`, the cytotoxicity call is reported as “inactive”. With `C[C@@H]1CN([C@@H](C)CO)C(=O)Cc2cc(NC(=O)Nc3cccc4ccccc34)ccc2O[C@H]1CN(C)S(=O)(=O)c1ccc(Cl)cc1` the cytotoxicity call was “inactive”. `COc1ccc(S(=O)(=O)N(C)C[C@@H]2OCCCC[C@H](C)Oc3ccc(NC(=O)c4ccccc4)cc3C(=O)N([C@H](C)CO)C[C@@H]2C)cc1` was tested, and the cytotoxicity call was “inactive”. `COc1ccc(S(=O)(=O)N(C)C[C@@H]2Oc3cc(C#CC4CCCC4)ccc3S(=O)(=O)N([C@H](C)CO)C[C@H]2C)cc1` was tested, and the cytotoxicity call was “inactive”. For `CC12CCC(O)CC1=CCC1C2CCC2(C)C(c3cccnc3)=CCC12` (stereo not drawn), the cytotoxicity call was “inactive”. `C[C@@H]1CCCCO[C@@H](CN(C)C(=O)CCCN(C)C)[C@@H](C)CN([C@@H](C)CO)C(=O)c2cc(NC(=O)Nc3ccc(C(F)(F)F)cc3)ccc2O1` was tested, and the cytotoxicity call was “inactive”. In the case of `Cc1ccc(OCCn2c(CC(C)(C)C)nc3ccccc32)cc1`, the cytotoxicity call is reported as “inactive”. In the case of `C[C@H]1CCCCO[C@H](CN(C)Cc2ccncc2)[C@@H](C)CN([C@@H](C)CO)C(=O)c2cc(NC(=O)Nc3cccc4ccccc34)ccc2O1`, the cytotoxicity call is reported as “inactive”. In the case of `C[C@H](CO)N1C[C@H](C)[C@H](CN(C)S(=O)(=O)c2ccc(Cl)cc2)OCCCC[C@H](C)Oc2ccc(NC(=O)C3CCCCC3)cc2C1=O`, the cytotoxicity call is reported as “inactive”. With `C[C@H](CO)N1C[C@H](C)[C@@H](CN(C)C)Oc2ccc(NS(=O)(=O)c3ccc(Cl)cc3)cc2CC1=O` the cytotoxicity call was “inactive”. For `COc1ccc(NC(=O)Nc2ccc3c(c2)CC(=O)N([C@@H](C)CO)C[C@@H](C)[C@H](CN(C)S(=O)(=O)c2cn(C)cn2)O3)cc1`, the cytotoxicity call was “inactive”. `CCOC(=O)/C(C#N)=C1/C=CN(C)C=N1` was tested, and the cytotoxicity call was “active”. With `Cc1ccc(S(=O)(=O)Nc2ccc3c(c2)CC(=O)N([C@H](C)CO)C[C@H](C)[C@H](CN(C)Cc2ccc(-c4ccccc4)cc2)O3)cc1` the cytotoxicity call was “active”. `CCOC(=O)c1cc(C(=O)OCC)n(C)n1` was tested, and the cytotoxicity call was “inactive”. `C[C@H]1CN([C@@H](C)CO)C(=O)Cc2cc(NS(=O)(=O)c3ccc(F)cc3)ccc2O[C@@H]1CN(C)Cc1ccc(Cl)c(Cl)c1` was tested, and the cytotoxicity call was “active”. `C[C@H]1CCCCO[C@H](CN(C)Cc2ccccc2)[C@@H](C)CN([C@@H](C)CO)C(=O)c2cc(NC(=O)Nc3cccc4ccccc34)ccc2O1` was tested, and the cytotoxicity call was “active”. For `O=C(C[C@@H]1C[C@H]2c3cc(NC(=O)c4ccc5c(c4)OCO5)ccc3O[C@H]2[C@@H](CO)O1)NCCc1ccccc1`, the cytotoxicity call was “inactive”. `C[C@H]1CN([C@@H](C)CO)C(=O)c2cc(NS(C)(=O)=O)ccc2O[C@H]1CN(C)S(=O)(=O)c1ccc(Cl)cc1` was tested, and the cytotoxicity call was “inactive”. In the case of `C[C@@H]1CCCCO[C@@H](CN(C)S(=O)(=O)c2ccccc2)[C@H](C)CN([C@H](C)CO)C(=O)c2cc(NC(=O)c3ccccc3)ccc2O1`, the cytotoxicity call is reported as “inactive”. With `CCCC#Cc1cnc2c(c1)C(=O)N([C@H](C)CO)C[C@H](C)[C@@H](CN(C)S(=O)(=O)c1cn(C)cn1)O2` the cytotoxicity call was “inactive”. With `COc1ccc(NC(=O)Nc2ccc3c(c2)C(=O)N([C@@H](C)CO)C[C@H](C)[C@@H](CN(C)Cc2ccccc2)OCCCC[C@H](C)O3)cc1` the cytotoxicity call was “inactive”. With `Nc1cccc(OCc2ccccc2)c1` the cytotoxicity call was “inactive”. With `C[C@@H]1CN([C@@H](C)CO)C(=O)c2cc(NS(=O)(=O)c3cccs3)ccc2O[C@H]1CN(C)S(C)(=O)=O` the cytotoxicity call was “inactive”. For `CC(C)NC(=O)N(C)C[C@H]1Oc2ccc(NS(=O)(=O)c3ccc(F)cc3)cc2C(=O)N([C@@H](C)CO)C[C@H]1C`, the cytotoxicity call was “inactive”. With `O=C(O)CCC(=O)Nc1ccccn1` the cytotoxicity call was “inactive”. In the case of `C[C@H]1CN([C@@H](C)CO)C(=O)c2cc(NC(=O)Nc3ccc(F)cc3)ccc2O[C@H]1CN(C)Cc1ccc(Cl)c(Cl)c1`, the cytotoxicity call is reported as “inactive”. For `COc1ccc2c3c([nH]c2c1)[C@@H](CO)N(C[C@]13CCN(CC1)CC1CCCCC1)C(=O)Nc1c(noc1C)C`, the cytotoxicity call was “inactive”. For `N#C[C@H]1N[C@H](CO)[C@H]1c1ccccc1`, the cytotoxicity call was “inactive”. With `C[C@@H]1CCCCO[C@@H](CN(C)Cc2ccncc2)[C@H](C)CN([C@H](C)CO)C(=O)c2cc(NC(=O)Nc3ccccc3)ccc2O1` the cytotoxicity call was “inactive”. For `Cc1cc(O)cc(=O)o1`, the cytotoxicity call was “inactive”. In the case of `N#Cc1ccccc1C#CCO`, the cytotoxicity call is reported as “inactive”. In the case of `Cc1ccc(S(=O)(=O)N(C)C[C@H]2Oc3ccc(NS(C)(=O)=O)cc3CC(=O)N([C@@H](C)CO)C[C@H]2C)cc1`, the cytotoxicity call is reported as “inactive”.
